LASV entry inh = blocks Lassa virus binding to or entry into cells; Lassa virus pseudotype entry inhibition, cell reporter; Potency, µM (highest dose often 37.9 µM), usual class: inhibitors; actives 1.2% (n = 300,000); calls by dose curve; tested in HEK293 cells; note: nearly all actives have a fitted effect of over 50% in size
Pf growth 96h = P. falciparum growth inhibition at 96 hour, primary screen for plastid delayed-death inhibitors; P. falciparum luciferase reporter growth, 96 h; Potency, µM (series often up to 28.7 µM), hits mostly inhibitors; actives 6.9% (n = 320,000)
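Erythrocytes infected with luciferase-expressing P. falciparum were dispensed at 2% hematocrit and 0.05% parasitemia (final), then incubated with compounds 96 hours at 37 C in 5% CO2. Luminescence after detection reagent addition reported growth.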
Marburg entry inh = Marburg virus entry inhibition. Marburg virus pseudotyped entry inhibition, cell reporter. Potency, µM (doses to about 37.8 µM), usual class: inhibitors. actives 1.8% (n = 300,000); calls by dose curve; tested in HEK293 cells
Shiga inhibitor = inhibitors of Shiga toxin in Vero cells; actives 9.2% (n = 290,000); inhibition, % at 38.7 µM; Vero cells, Shiga toxin protein synthesis inhibition reporter; in the data active = inhibition mostly above about 28%, no sharp cut-off; inactive = mostly below about 43%
Pf growth 48h = inhibits P. falciparum growth in the first generation, 48 h; P. falciparum luciferase growth in erythrocytes, 48 h; Potency, µM (series often up to 28.7 µM), usual class: inhibitors; actives 5.9% (n = 310,000); AID 504832
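In quantitative HTS format, infected erythrocytes bearing luciferase-reporter parasites were treated for a single generation at 37 C. Luminescence after adding detection reagent served as the growth measure.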
Cycloheximide cs = counter-screen for Shiga toxin inhibitors: cycloheximide protein synthesis inhibition | cell reporter, cycloheximide protein synthesis inhibition counterscreen | max response, % | actives 12% (n = 300,000); in the data active = max response mostly above about 13%, no sharp cut-off; inactive = mostly below about 14%; note: read at 38.3 µM for the half of the compounds with a filed dose
Large screens that a line does not name were inactive. The list is not random: actives were taken first. Their share in the collection is about 19%. Unless noted, calls come from the whole dose curve; as a rule, active = well fitted inhibition curve with a large enough effect; inconclusive = small, poorly fitted or top-dose-only effect, or another doubt; inactive = no such curve, though single readings can be large or run the other way.

C#CCOCCOCCOCCNc1nc(N2CCN(C(=O)[C@H]([C@@H](C)CC)n3cc(CCCCN)nn3)CC2)nc(N2CCN(C(=O)[C@H]([C@@H](C)CC)n3cc(CCCN=C(N)N)nn3)CC2)n1	Pf growth 96h 7.4µM, Pf growth 48h inconclusive (no result: LASV entry inh, Marburg entry inh, Shiga inhibitor, Cycloheximide cs)
COC(=O)c1c(NC(=O)CSc2nnc(-c3cccnc3)n2Cc2ccco2)sc(C)c1C	Pf growth 48h inconclusive
OCC1OC(n2cnc3c(NCc4ccccc4O)ncnc32)C(O)C1O (stereo unspecified)	LASV entry inh 2.2µM, Marburg entry inh inconclusive (no result: Pf growth 96h, Shiga inhibitor, Pf growth 48h, Cycloheximide cs)
COc1ccccc1OCc1cc(C(=O)N2CCN(C)C(c3ccccc3)C2)no1 (stereo unspecified)	LASV entry inh inconclusive, Marburg entry inh inconclusive, Shiga inhibitor 81, Pf growth 48h inconclusive, Cycloheximide cs 59
Cc1onc(-c2ccccc2)c1C(=O)Nc1ccccc1NC(=O)c1c(-c2ccccc2)noc1C	LASV entry inh inconclusive, Pf growth 96h inconclusive, Pf growth 48h inconclusive
Cc1ccc(C(=O)CC(=O)COc2ccc(Cl)cc2C)cc1	LASV entry inh inconclusive, Pf growth 48h inconclusive
COc1ccc(-c2csc(Nc3cccnc3)n2)cc1OC	Shiga inhibitor active, Pf growth 48h inconclusive
COc1ccc(/C=C/C(=O)C23CC4CC(CC(C4)C2)C3)cc1CN1CCOCC1	LASV entry inh inconclusive, Marburg entry inh inconclusive, Pf growth 48h 13µM
C/C(=N\NC(=O)Cc1ccccc1)c1ccc(Br)s1	none (no result: LASV entry inh, Marburg entry inh)
CCc1cccc(NC(=O)CCCn2c(=O)[nH]c3ccsc3c2=O)c1	Pf growth 96h 2.9µM
O=C(Nc1ncccc1O)c1ccc(NS(=O)(=O)c2ccc3[nH]c(=O)[nH]c3c2)cc1	Pf growth 96h 0.1µM, Pf growth 48h 0.13µM (no result: Shiga inhibitor, Cycloheximide cs)
CCN(CC)C(=O)Cn1c(=O)n(Cc2ccc(C(=O)NCc3ccc(C)cc3)cc2)c(=O)c2ccccc21	none (no result: Pf growth 96h, Shiga inhibitor, Pf growth 48h, Cycloheximide cs)
CN1CCc2c(sc3c2c(=O)n(-c2ccccc2)c2nnc(SCc4ccccc4)n32)C1	Pf growth 48h 6.6µM (no result: Pf growth 96h)
COc1ccccc1/C=C/C=N/n1c(-c2ccc(F)cc2)n[nH]c1=S	LASV entry inh inconclusive, Marburg entry inh inconclusive, Pf growth 48h inconclusive
CCOc1ccc(N2C(=O)c3cccnc3C2Nc2ccc(Cl)cc2)cc1 (stereo unspecified)	Marburg entry inh inconclusive, Pf growth 48h inconclusive
c1ccc(-n2ncc3c2ncn2nc(-c4ccco4)nc32)cc1	LASV entry inh inconclusive, Shiga inhibitor 46, Cycloheximide cs 38 (no result: Pf growth 96h)
CC(=O)N1CC[C@H]2CC(=O)CC[C@@]21C	none (no result: LASV entry inh, Pf growth 96h, Marburg entry inh, Pf growth 48h)
COc1ccc(C=O)cc1	none (no result: LASV entry inh, Marburg entry inh, Shiga inhibitor, Cycloheximide cs)
CCC(=O)OCCn1c(Br)nc2c1c(=O)[nH]c(=O)n2C	Pf growth 96h inconclusive
CCOc1nc(Oc2cccc(C(=O)O)c2)nc(Oc2cccc(C(=O)O)c2)n1	none
O=C(c1ccccn1)c1conc1C(=O)c1ccc(Br)cc1	Pf growth 48h inconclusive
COc1nc(OC)nc(N2CCC(C(=O)NCc3ccco3)CC2)n1	none
Cc1cc(N2CCCc3ccccc32)n2ncnc2n1	none (no result: LASV entry inh, Marburg entry inh)
CSc1ccccc1OCc1cc(C(=O)N(C)CCn2nc(C)cc2C)no1	Shiga inhibitor 30, Cycloheximide cs 31 (no result: LASV entry inh, Marburg entry inh)
Cc1ccc2nc(NCc3ccco3)c(C=NCc3ccco3)c(=O)n2c1	Cycloheximide cs 12
C/C(=N\OCc1cccc(C(=O)O)c1)c1ccc(Cl)cc1	LASV entry inh inconclusive, Marburg entry inh inconclusive, Shiga inhibitor 125, Pf growth 48h 1µM, Cycloheximide cs 78
COc1cc(/C=c2\sc3n(c2=O)CCCN=3)ccc1O	Cycloheximide cs 24.9
CCCNc1cc(C)oc(=O)c1C(=O)CCC	none (no result: Pf growth 48h)
CN(C)c1ccc(/C=N/n2cnn(Cc3ccccc3Cl)c2=S)cc1	Shiga inhibitor 97, Cycloheximide cs 38
CC1(C)CC(NCc2ccccc2)CCO1 (stereo unspecified)	LASV entry inh inconclusive, Pf growth 96h inconclusive, Marburg entry inh inconclusive
N/C(=N\OC(=O)COc1ccccc1)c1ccc(Cl)cc1	Pf growth 96h 13µM
CCOC(=O)c1c(C)[nH]c(C(=O)N2CCCC(C(=O)c3cccc(OC)c3)C2)c1C (stereo unspecified)	none (no result: LASV entry inh, Marburg entry inh)
COc1ccc(/C=C2\SC(=S)N(CCCC(=O)Nc3ccccc3C(=O)O)C2=O)cc1OC	Pf growth 48h inconclusive (no result: LASV entry inh, Marburg entry inh)
Cc1ccc(NC(=O)N2CCc3c([nH]c4ccccc34)C2c2ccccc2F)c(Cl)c1 (stereo unspecified)	LASV entry inh 7.9µM (no result: Pf growth 96h, Marburg entry inh, Shiga inhibitor, Pf growth 48h, Cycloheximide cs)
O=C(C1=C(O)/C(=C/c2ccc(O)cc2)CCC1)C(F)(F)F	Shiga inhibitor 43.9, Cycloheximide cs 30.5
COc1cc(CNn2c(C)n[nH]c2=S)cc(Br)c1OCC(=O)NC(C)(C)C	Pf growth 96h inconclusive, Pf growth 48h inconclusive (no result: LASV entry inh, Marburg entry inh, Shiga inhibitor)
CC(C)(C)c1ccc(C(=O)NCCC(=O)Nc2cc(Cl)ccc2N2CCOCC2)cc1	Pf growth 96h inconclusive, Pf growth 48h 13.1µM (no result: LASV entry inh, Marburg entry inh, Shiga inhibitor, Cycloheximide cs)
CC(=O)Nc1ccc(C(=O)NC2CCSc3ccccc32)cc1 (stereo unspecified)	Cycloheximide cs 14
Oc1ccc(N=Nc2ccccc2C(F)(F)F)c2cccnc12	Pf growth 96h 0.93µM, Pf growth 48h 1.5µM (no result: LASV entry inh, Marburg entry inh)
CC(C)N(Cc1cnn(C)c1)C(=O)c1ccc(OC2CCN(Cc3ccccn3)CC2)cc1	Pf growth 96h inconclusive (no result: LASV entry inh, Marburg entry inh)
COc1ccc(CNCc2cccc(C)c2)cc1	none (no result: Shiga inhibitor)
CCCNC(=O)C1(CC2CC(c3ccccc3)=NO2)CCN(C(=O)c2ccccc2)CC1 (stereo unspecified)	Pf growth 96h inconclusive, Pf growth 48h 12µM (no result: LASV entry inh, Marburg entry inh, Shiga inhibitor, Cycloheximide cs)
Cc1cc(C)c[n+](C2=C([O-])c3ccccc3C(=O)/C2=N\S(=O)(=O)c2cccs2)c1	Pf growth 96h inconclusive, Pf growth 48h 1.9µM (no result: LASV entry inh, Marburg entry inh)
C=CCOC(=O)C1=C(C)OC(N)=C(C#N)C1c1ccco1 (stereo unspecified)	none (no result: LASV entry inh, Marburg entry inh)
CC1C(=O)N2CCCc3cc(NC(=O)C(=O)NCCCc4ccccc4)cc1c32 (stereo unspecified)	Pf growth 96h inconclusive, Marburg entry inh inconclusive, Pf growth 48h 11.7µM (no result: Shiga inhibitor, Cycloheximide cs)
CCN1C(=O)C(c2ccc(O)cc2)(c2ccc(O)cc2)c2ccccc21	Marburg entry inh inconclusive
CN1CCC(O)(c2ccc(F)cc2)C(C(=O)c2ccc(F)cc2)C1 (stereo unspecified)	none (no result: LASV entry inh, Marburg entry inh, Shiga inhibitor, Cycloheximide cs)
Cn1c(=O)c2c(nc(CN3CCN(c4ccccc4F)CC3)n2CCN2CCOCC2)n(C)c1=O	Pf growth 48h inconclusive
CC1(C(=O)OCC(=O)Nc2nc(-c3ccc(F)c(F)c3)cs2)CC1(Cl)Cl (stereo unspecified)	LASV entry inh inconclusive, Marburg entry inh inconclusive, Shiga inhibitor 54
CCc1nn(-c2ccccc2)c2nc(-c3ccccc3OC)c3cc(OC)c(OC)cc3c12	none (no result: Pf growth 96h, Marburg entry inh, Shiga inhibitor, Pf growth 48h, Cycloheximide cs)
COc1ccc(OC)c(C2C(C(=O)Nc3ccccc3OC)=C(C)Nc3c(C(=O)Nc4ccc(F)cc4)cnn32)c1 (stereo unspecified)	none (no result: Pf growth 96h, Marburg entry inh, Shiga inhibitor, Pf growth 48h, Cycloheximide cs)
NS(=O)(=O)c1ccc(CCNS(=O)(=O)Cc2ccc(Cl)cc2)cc1	Pf growth 96h 13µM
